FEN1 inh: human FEN1 inhibition. P39748. Recombinant FEN1 flap cleavage, fluorescence, 15 min. Potency, µM (top dose mostly 114 µM), for inactives: at the highest dose activity change, negative = inhibition, most hits filed as inhibitors. 0.35% of 390,000 active. AID 588795; also: % is scaled to controls: 0 for no effect and ±100 for the full control effect; nearly all actives have a fitted effect of over 65% in size
Target sequence (P39748 whole entry, looked up): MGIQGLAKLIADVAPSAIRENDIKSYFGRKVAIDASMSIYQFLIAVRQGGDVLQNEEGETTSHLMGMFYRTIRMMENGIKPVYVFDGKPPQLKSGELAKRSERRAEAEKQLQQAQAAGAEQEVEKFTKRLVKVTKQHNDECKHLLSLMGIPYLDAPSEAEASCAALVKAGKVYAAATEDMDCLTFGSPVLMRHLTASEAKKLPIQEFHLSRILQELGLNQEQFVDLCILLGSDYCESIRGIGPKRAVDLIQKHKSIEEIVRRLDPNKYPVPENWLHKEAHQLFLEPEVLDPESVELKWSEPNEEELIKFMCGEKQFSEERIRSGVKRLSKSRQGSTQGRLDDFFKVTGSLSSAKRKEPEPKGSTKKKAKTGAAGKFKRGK
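Potency values derive from four-parameter Hill fits of normalized qHTS data. The reaction used 10 nM FEN1 preincubated 15 min at room temperature with compound, then 50 nM DNA substrate, read at 0 and 15 min.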
POLH inh: inhibitors of human DNA polymerase eta. 1.2% of 390,000 active. Q9Y253. Potency, µM (top dose mostly 114 µM), inactives show at the highest dose activity change, negative = inhibition, usual class: inhibitors. AID 588591. recombinant Pol eta, fluorescent DNA replication assay; also: % is scaled to controls: 0 for no effect and ±100 for the full control effect
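Fluorescent replication assay: 50 nM final substrate added after a 15 min room-temperature compound preincubation with 10 nM enzyme. Signal taken at 0 min and again at 10 min.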
Pol beta inh: DNA polymerase beta (human) inhibition; P06746; Pol beta primer extension/strand displacement, fluorescence kinetic; Potency, µM (doses to about 114 µM), without a hit: at the highest dose activity change, negative = inhibition, usual class: inhibitors; 1.3% of 340,000 active; AID 485314; also: % is scaled to controls: 0 for no effect and ±100 for the full control effect
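Values derive from four-parameter Hill fits of normalized kinetic data: reads at 0 and 10 min following addition of 50 nM substrate to 10 nM Pol beta preincubated 15 min with compound.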
POLI inh: inhibitors of human DNA polymerase iota; Q9UNA4; Pol iota fluorescent replication assay, 10 min; Potency, µM (highest dose often 115 µM), for the others: top-dose activity, negative = inhibition, hits mostly inhibitors; 1% of 390,000 active; AID 588590
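Fluorescent replication assay read twice, at 0 min and 10 min after adding 50 nM (final) substrate. Enzyme (10 nM) and compounds were first incubated 15 min at room temperature; enzyme-free buffer wells were negative controls.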
WRN inhibitor: inhibitors of human WRN helicase. WRN helicase unwinding, fluorescent forked duplex, kinetic. 0.46% of 360,000 active. Potency, µM (doses to about 114 µM), for the others: at the top dose activity change, negative = inhibition, actives largely listed as inhibitors. AID 651768; also: % is scaled to controls: 0 for no effect and ±100 for the full control effect; nearly all actives have a fitted effect of over 55% in size
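WRN at 20 nM final was preincubated with compound for 15 min at room temperature; reaction started with 100 nM forked duplex oligonucleotide carrying fluorophore and quencher plus 2 mM ATP (final). Unwinding followed kinetically by red fluorescence (ex 525/em 598 nm).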
POLK inh: blocks human DNA polymerase kappa activity | Q9UBT6 | purified Pol kappa, fluorescent DNA synthesis assay, 10 min | Potency, µM (top dose mostly 107 µM), for the others: at the top dose activity, negative = inhibition, usual class: inhibitors | 0.53% of 400,000 active; also: % is scaled to controls: 0 for no effect and ±100 for the full control effect
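Activity was followed as the change in fluorescence between reads at 0 and 10 min after starting the reaction with 50 nM substrate. Beforehand, 10 nM polymerase had been preincubated with compound for 15 min at room temperature.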
Starred values were filed as active, the others as inactive; ? = inconclusive; / = not tested or not shown; [ ] = remark or other dose. Shown are actives, neighbours in structure and some others; about 2.4% of the full set was active somewhere. Calls follow the shape of the dose curve; as a rule, active = well fitted curve in the direction sought with a large enough effect; inconclusive = small, poorly fitted or top-dose-only effect, or another doubt; inactive = no such curve, though single readings can be large; an effect the other way counts as inactive or inconclusive. Potency is read from the fitted curve at half-maximal effect.

SMILES | FEN1 inh | POLH inh | Pol beta inh | POLI inh | WRN inhibitor | POLK inh
COC(=O)c1cc2nc(-c3ccccc3)cc(C)n2n1 | 9% | ? | -1% | -6% | -22% | -11%
CCOC(=O)c1c(NC(=O)/C=C/C(=O)O)sc(C)c1-c1ccc(Cl)cc1 | 14% | 79µM* | -18% | ? | -4%[11.6 µM] | 2%
Cc1cc(/C=C/c2c(C)cnc3ccccc23)ccc1N(C)C | -2% | / | / | ? | / | -12%
COc1ccc(-c2cc(=O)c3c(O)cc(O)cc3o2)cc1 | -17% | -20% | / | 42% | 0% | 1%
O=C(COC(=O)c1ccc(F)cc1F)Nc1cccnc1Cl | 19% | -5% | / | 1% | -1% | 0%
Cc1ccc(CNC(=O)c2cc3c(s2)-c2c(C)cccc2OC3)cc1 | 6% | -19% | 14µM* | ? | / | -41%
COC1(OC)C=CC(=O)C=C1NC(=O)c1ccccc1OC(C)=O | -4% | 6% | / | 10µM* | / | 4%
O=c1c2ccccc2sn1-c1cc(S(=O)(=O)N2CCOCC2)ccc1N1CCCC1 | -14% | -4% | -10% | -11% | -24% | -6%
CC1=C(C#N)c2nc(N)c(C#N)c(C)c2/C1=C\c1ccc(C)cc1 | / | / | 5% | / | / | /
COc1cccc(C2C3=C(N=c4s/c(=C\c5cccc(O)c5)c(=O)n42)c2ccccc2CC3)c1OC (configuration not stated) | -11% | -14% | 19% | 7% | -9% | 8%
CCOC(=O)C1=C(Cc2ccc(Cl)cc2)C(=O)c2ccccc2C1=O | ? | -28% | 10% | 14µM* | 35µM* | 8%
Cc1cc2ccc(Cl)nc2nc1C | 17% | / | / | 34% | / | 5%
Cc1ccc(-n2ncc3c(NC4CCCCC4)ncnc32)cc1 | -5% | -1% | -1% | 2% | / | -6%[60.1 µM]
CN(C)c1ccc(-c2ccc3ncnc(NC4CC4)c3c2)cc1 | / | / | / | / | / | 0%[60.1 µM]
Cc1noc(C)c1-c1ccc2ncnc(N(C)Cc3ccco3)c2c1 | / | / | / | / | / | -1%[60.1 µM]
Clc1ccc2nc(NCc3ccccc3)c3nncn3c2c1 | 4% | / | 13% | 8% | / | 3%
CN(C)c1ccc(C(=C2C=CC(=[N+](C)C)C=C2)c2c(O)c(S(=O)(=O)[O-])cc3cc(S(=O)(=O)O)ccc23)cc1 | 45µM* | / | / | ? | / | 8.9µM*
CCOC(=O)CCC(=O)O[C@H]1C(O[C@@H]2C(C)[C@H](O[C@H]3C[C@@](C)(OC)C(O)C(C)O3)C(C)C(=O)OC(CC)[C@@](C)(O)C(O)[C@H](C)C(=O)C(C)C[C@]2(C)O)OC(C)CC1N(C)C (some centres not stated) | / | / | / | / | / | -6%[60.1 µM]
Cc1ccc(C)c(NC(=O)Cc2ccc(S(=O)(=O)N3CCCCC3)s2)c1 | -11% | ? | 0% | 9% | -5% | -5%
CC(=O)Nc1ccc(S(=O)(=O)N2CCN(C(=O)C3COc4ccccc4O3)CC2)cc1 (configuration not stated) | -2% | -16% | 0% | 107% | -1% | -12%
C=CC(=O)Nc1cccc(Nc2nc(N[C@H]3CC[C@H](N(C)C)CC3)nc3c2ncn3C(C)C)c1 | 50µM* | ? | / | ? | ? | -22%
Cc1cc(F)ccc1NC(=O)Cn1c(=O)ccc2cc(S(=O)(=O)N3CCC(C)CC3)ccc21 | -8% | -11% | -21% | 5% | / | -5%[60.1 µM]
CCOc1ccc(NC(=O)c2nn(C)c3c2COc2ccccc2-3)cc1 | -20% | -15% | 18% | 12% | / | -5%
COc1cccc(/C=C2/Sc3ccc(C(=O)NCCN4CCCCCC4)cc3NC2=O)c1 | 50µM* | -14% | -3% | -14% | 3%[11.6 µM] | 6%
CCCCC1=CC2=C(c3ccco3)C(=O)C(C)(OC(=O)c3ccc(OC)cc3)C(=O)C2=CN1Cc1ccco1 (configuration not stated) | -2% | -15% | 10µM* | 4µM* | 0% | 50µM*
SMILES | FEN1 inh | POLH inh | Pol beta inh | POLI inh | WRN inhibitor | POLK inh
O=C1c2ccccc2C(=O)c2c1cccc2N(CCO)CCO | -21% | -25% | 19% | 42% | -9%[57.1 µM] | -8%
O=C(Cc1ccccc1)NNC(=O)c1ccc(NC(=O)c2ccccc2)cc1 | -2% | -15% | 20µM* | ? | -11% | -13%
O=C1/C(=C\c2ccncc2)SC(=S)N1C1CCCCC1 | -2% | -16% | 79µM* | 4% | 0% | -8%
Cc1coc2cc3oc(=O)c(CCC(=O)NCCN4CCOCC4)c(C)c3cc12 | -3% | -6% | -2% | 89µM* | 7% | ?
CC1=C(C(=O)Nc2ccccc2)C(c2ccc(Cl)cc2)n2c(s/c(=C/c3cccc(OCC(=O)O)c3)c2=O)=N1 (configuration not stated) | ? | 56µM* | 79µM* | ? | ? | -13%
O=C(C[n+]1cccc2cccc(O)c21)c1ccc(Br)cc1 | 18% | / | / | 24% | / | 6%
CCCN1CNc2c(c(=O)[nH]c(=S)n2CCc2ccc(Cl)cc2Cl)C1 | -12% | / | / | -10% | / | -4%
CCC[C@@H]1CC(C(=O)NC(C2O[C@H](SC)C(OP(=O)(O)O)[C@H](O)[C@H]2O)[C@H](C)Cl)N(C)C1 (some centres not stated) | / | / | / | / | / | -6%[60.1 µM]
COc1ccc(Nc2nc3[nH]c(=O)cc(O)c3s2)cc1 | 4% | -19% | 45µM* | 84% | -5% | 6%

Source: PubChem BioAssay
